# Screen size: about 52,000 compounds; about 4,300 (8.3%) were called active. Only a selection was taken, and actives are over-represented in it overall. Values without a mark were called inactive. Cut-off read from the data, not from the text of the source: active = survival mostly below about 52% (no sharp cut-off); inactive = mostly above about 56%.
# Tested on: DeltatarO mutant
# Test: growth inhibition of S. aureus wild type versus tarO mutant, primary screen, teichoic acid synthesis inhibitors, RN4220, OD600 (AID 463173)
# Details: OD600, 18 h, hits give low values, screened at 18.75 µg/mL (by protocol)
row,SMILES,survival
1,CCOc1ccc(NC(=O)Cc2c[nH]c3ccccc23)cc1,80%
2,O=C(Nc1ccc(F)cc1)c1ncn(-c2ccccc2)n1,86%
3,O=C(NCc1ccccc1Cl)C(=O)NCC(c1ccco1)S(=O)(=O)c1cccs1 (configuration not stated),55%
4,CCOC(=O)c1cnc2c(Cl)c(Cl)ccc2c1Nc1ccc(N(C)C)cc1,80%
5,Cc1cc2oc(C(=O)N(Cc3ccc(N(C)C)cc3)CC3CCCO3)c(C)c2cc1Cl (configuration not stated),65%
6,Cc1ccc(-c2nc3ccccn3c2Nc2c(C)cccc2C)o1,-2% (active)
7,Cc1ccc(NC(=O)C2CCCN(c3ncnc4c3nc3n4CCCCC3)C2)c(Br)c1 (configuration not stated),87%
8,Cc1ccc2cccc(NC(=O)c3ccc(-c4cccc(Cl)c4)o3)c2n1,49% (active)
9,COc1ccc(CNC(=O)Cn2ncc3c([nH]c4ccccc43)c2=O)cc1,91%
10,Cc1ccc(C)c(NC(=O)Cn2c(=O)n(Cc3ccc4c(c3)OCO4)c(=O)c3ccc(C(=O)NC4CCCCC4)cc32)c1,88%
11,CC1CCCN(c2nc(-c3ccccc3O)nc3ccccc23)C1 (configuration not stated),-6% (active)
12,COc1ccc(CCNC(=O)Cn2cc(C(=O)c3ccc(Cl)cc3)c(=O)c3ccc(C)nc32)cc1OC,79%
13,Cc1ccc(CCNC(=O)c2ccc3c(Cl)c4c(nc3c2)CCCC4)cc1,61%
14,CC(C)C(=O)NS(=O)(=O)c1ccc(NC(=O)c2ccco2)cc1,90%
15,CCOc1ccc2nc(NC(=O)c3ccccc3)sc2c1,41% (active)
16,CCN(CC)S(=O)(=O)c1ccc(NC(=O)c2ccccc2)cc1,77%
17,CCc1ccc(NC(=O)CSc2nccn2-c2ccc(OC)cc2)cc1,107%
18,Cc1cn2c(=O)cc(COC(=O)c3ccc(NC(=O)c4ccc(F)cc4)cc3)nc2s1,96%
19,O=C(Nc1cc(-c2ccccc2)sc1C(=O)O)c1cccc(F)c1,38% (active)
20,Cc1cc(C)c2c(=O)[nH]c(SCC(=O)NCCc3ccccc3)nc2n1,61%
21,Cc1ccc(-n2nc(CO)c(C(=O)NCC(c3ccccc3)c3ccccc3)n2)cc1,90%
22,COc1ccc(OCc2ccc(-c3nc(C#N)c(N4CCN(C)CC4)o3)o2)cc1,52%
23,CC(C)N(Cc1nc(-c2ccc(Cl)cc2)no1)C(=O)c1ccco1,68%
24,CCCNC(=O)CSc1nc2nc(C)c(Cc3ccccc3Cl)c(C)n2n1,60%
25,COc1cc(NC(=O)Cn2c(=O)n(CC(=O)NCCc3ccc(OC)c(OC)c3)c(=O)c3sccc32)cc(OC)c1,49% (active)
26,CCc1ccc(NC(=O)CSC2=Nc3ccccc3C3=NC(CC(=O)NC4CCCCC4)C(=O)N23)cc1 (configuration not stated),86%

row,SMILES,survival
1,Cc1c(-c2cccc(NC(=O)C(C)(C)C)c2)nc2ncccn12,79%
2,CCOc1ccccc1CNCc1cccn1-c1nnc(N2CCN(c3ccccc3)CC2)s1,47% (active)
3,Cc1ccc(N2C(=O)C(CC(=O)Nc3ccc(F)cc3)N(Cc3ccc4c(c3)OCO4)C2=O)cc1 (configuration not stated),70%
4,COc1cc(C(Nc2ccc(S(=O)(=O)N3CCCC3)cc2)C(=O)NC(C)(C)C)cc(OC)c1OC (configuration not stated),77%
5,COc1ccccc1CCNC(=O)c1ccc2c(c1)c(C)c(C)n2C,95%
6,Cc1ccc(NC(=O)Cn2c(=O)n(Cc3ccc(F)cc3)c(=O)c3cccnc32)cc1C,91%
7,O=C(OCc1ccccc1Cl)c1ccc(-c2nnn(Cc3ccccc3)n2)cc1,52%
8,COc1ccc(NC(=O)c2oc3ccccc3c2NC(=O)Cc2coc3cc(C)ccc23)cc1,70%
9,CCCn1c2ccccc2c2cnn(CC(=O)NCC3CCN(Cc4ccc(C)cc4)CC3)c(=O)c21,17% (active)
10,O=C(CCC(=O)N1CC2CCCN2c2ccccc21)NCc1ccccc1Cl (configuration not stated),69%
11,O=S(=O)(Nc1cccc(C(F)(F)F)c1)c1ccc(-c2cnc(C3CC3)o2)cc1,91%
12,COc1ccc(-c2nc3ccccc3n3c(-c4ccc(OC)cc4)c4c(=O)n(C)c(=O)n(C)c4c23)cc1,84%
13,O=C(Cn1c(=O)c2cccn2c2ccc(F)cc21)Nc1cccc(F)c1,64%
14,Cc1ccc(NC(=O)c2nc(S(C)(=O)=O)ncc2N(Cc2ccco2)Cc2cccs2)c(C)c1,38% (active)
15,CCCN1C(C(=O)c2ccccc2)=C(OC(=O)c2ccc(OC)cc2)c2ccccc2S1(=O)=O,56%
16,Cc1ccc(-c2nnc(Nc3ccccc3O)c3ccccc23)cc1,49% (active)
17,Cn1c(=O)c2c(nc(N3CCOCC3)n2Cc2ccccc2)n(C)c1=O,52%
18,Cc1cccc(NC(c2nnc(-c3ccccc3)o2)c2ccc(F)cc2Cl)c1C (configuration not stated),61%
19,CCOc1ccc(NS(=O)(=O)c2ccc3c4c(cccc24)C(=O)N3)cc1,83%
20,CCOc1ccc2ncc3c(-c4cccc(OC)c4)nn(-c4ccccc4)c3c2c1,100%
21,CC1=CC(C)(C)N(CC(=O)c2ccccc2)c2ccc(C)cc21,97%
22,CCN(CC)S(=O)(=O)c1cc(-c2ccc(=O)n(C(C)C(=O)Nc3cccc(C#N)c3)n2)ccc1C (configuration not stated),56%
23,COc1ccc(CNC(=O)CCc2c(C)nn(-c3ccc(N4CCCCC4)nn3)c2C)c(OC)c1,52% (active)
24,Cc1cc2c(cc3c(SCc4ccccc4Cl)nnc(C)n32)o1,49% (active)
25,Cc1ccc(S(=O)(=O)c2nc(-c3ccccc3)oc2N2CCCCCC2)cc1,22% (active)
26,COc1ccc(OC)c(-c2noc(N3CCN(c4ccc(C(C)=O)cc4)CC3)n2)c1,134%

row,SMILES,survival
1,Cc1cccc(Nc2nc(Nc3cccc(C)c3)nc(N3CCOCC3)n2)c1,1% (active)
2,COc1ccc(-c2nnn(CC(=O)Nc3sc4c(c3C#N)CCCC4)n2)cc1,98%
3,COc1ccc(N2CCN(C(=O)c3nn(-c4ccc(C)cc4)c(=O)n(C)c3=O)CC2)cc1,71%
4,COc1ccccc1OC(C)C(=O)N1CCC(c2nc3ccccc3s2)CC1 (configuration not stated),2% (active)
5,Cc1cccc2nc(-c3ccccn3)c(Nc3ccc(F)cc3)n12,-9% (active)
6,Cc1cc(NC(=O)CSc2ccccc2)no1,88%
7,Cc1c(Cl)cccc1-n1c(CCC(=O)O)ccc1-c1cccs1,35% (active)
8,Cc1ccc(CN(Cc2ccco2)C(=O)c2ccccc2Cl)o1,74%
9,COCCCNC(=O)c1[nH]c2ccccc2c1Sc1ccc(C)cc1,69%
10,OP(Oc1ccccc1)(Oc1ccccc1)=P(O)(Oc1ccccc1)Oc1ccccc1,97%
11,Cn1c(C(=O)NCc2cccc(Cl)c2)cc2oc3ccccc3c21,85%
12,COc1cccc(-c2nc(SCC(=O)NC3CCCC3)c(-c3ccc(C)cc3)[nH]2)c1,107%
13,CCCCCC(=O)Nc1ccc(NC(=O)c2cc3ccccc3o2)c(OC)c1,68%
14,COCCOC(=O)C1=C(C)N=C2SCCC(=O)N2C1c1ccc(OCc2ccccc2)c(OC)c1 (configuration not stated),58%
15,CN1CCN(C(c2ccccc2Cl)c2sc3nc(-c4ccco4)nn3c2O)CC1 (configuration not stated),131%
16,Cc1ccc2c(c1)c1c3n2CCN(C(=O)c2cccc(C(F)(F)F)c2)C3CCC1 (configuration not stated),14% (active)
17,COc1ccccc1NC(=O)c1c(NC(=O)c2ccccc2F)sc2c1CCC2,136%
18,CS(=O)(=O)N1CCC(c2nc(-c3ccc(S(=O)(=O)NCC4CCCO4)cc3)no2)CC1 (configuration not stated),85%
19,OCCCn1c(-c2ccc(F)cc2)csc1=Nc1ccc(F)cc1,39% (active)
20,Cc1ccccc1NC(=O)c1c(NC(=O)c2ccccc2F)sc2c1CCC(C)C2 (configuration not stated),63%
21,Cc1cc(C)c(S(=O)(=O)NCC(c2ccco2)S(=O)(=O)c2cccs2)c(C)c1 (configuration not stated),25% (active)
22,Cc1ccc(NC(=O)c2c(C)nn(-c3ccccc3)c2-n2cccc2)c(Cl)c1,79%
23,Cc1ccc(C(C)C)cc1S(=O)(=O)Nc1ccccn1,101%
24,NS(=O)(=O)c1ccc(CCNc2nc3c(-c4cccc(F)c4)nnn3c3ccc(Cl)cc23)cc1,65%
25,CCOC(=O)c1c(C)n(-c2ccccc2)c2ccc(OC(=O)c3ccccc3NC(=O)C(C)(C)C)cc12,55%
26,COc1cc(C2CC(=O)c3cnc(N4CCN(CCO)CC4)nc3C2)cc(OC)c1OC (configuration not stated),92%

row,SMILES,survival
1,COc1ccc(NS(=O)(=O)c2ccc(N3CCCCS3(=O)=O)cc2)cc1Cl,71%
2,CCC1CCCCN1C(=O)CCS(=O)(=O)c1cc2c(cc1C)NC(=O)CO2 (configuration not stated),81%
3,O=C(CN1C(=O)COc2ccc(S(=O)(=O)N3CCOCC3)cc21)N1CCN(c2cccc(C(F)(F)F)c2)CC1,93%
4,CCCCOc1ccc(Cn2c(=O)sc3ccccc32)cc1,-1% (active)
5,Cc1cc(Nc2cccc(Cl)c2)nc2ccc(NC(=O)Cc3ccc(Cl)cc3)cc12,105%
6,CCCCOc1ccc(C(=O)Nc2cccc(-c3nc4cccnc4s3)c2)cc1,92%
7,CCCCN1CCc2nc(Nc3ccc(OC)cc3OC)ncc2C1,77%
8,COC(=O)c1ccc(NC(=O)CSc2nnc3c4ccccc4n(C(C)C)c3n2)cc1,52%
9,O=C(Nc1cccnc1)c1cc(-c2cccc(Cl)c2)on1,115%
10,COc1ccc(CNC(=O)COCc2cc(-c3ccc4c(c3)OCO4)on2)cc1,94%
11,COc1ccc(C(C)=O)cc1CSc1nc(NCCc2ccccc2)c2ccccc2n1,60%
12,COc1cccc(/C=C/c2nc(C#N)c(NC3CCCCC3)o2)c1,69%
13,Cc1cccc(C)c1NC(=O)Cn1c(=O)n(CCC(=O)NCc2ccc3c(c2)OCO3)c(=O)c2sccc21,90%
14,CCc1ccc(CNC(=O)c2cccc(-n3cnc4cccnc43)c2C)cc1,88%
15,CCC1Oc2ccccc2N(CC(=O)NCc2ccccc2)C1=O (configuration not stated),-1% (active)
16,Cc1csc2nc(-c3cccc(NS(C)(=O)=O)c3)cn12,88%
17,CCOC(=O)c1cccc(NC(=O)Cn2c(CC(=O)N3CCCC3)nc3ccccc32)c1,83%
18,CCC1CN(C(=O)Nc2cccc3c2CCCC3)c2ccccc2O1 (configuration not stated),56%
19,CC(=O)N1CCOc2cc(S(=O)(=O)NCc3ccccc3Cl)c(C)cc21,85%
20,Cc1ccc(CCNC(=O)c2ccc(NC(=O)N3CC(C)Sc4ccccc43)cc2)cc1 (configuration not stated),73%
21,O=C(CNC(=O)c1ccc(Cl)cc1)OCc1cc(=O)n2nc(C3CCCCC3)sc2n1,90%
22,Cc1ccc2c(c1)N(C(=O)CCC(=O)Nc1ccc(F)cc1F)CC(C)O2 (configuration not stated),56%
23,CCC(C)NC(=O)c1ccc2nc(Cc3ccc(OC)cc3)oc2c1 (configuration not stated),76%
24,CN(C)S(=O)(=O)c1ccc(C(=O)NCCSc2c(-c3ccccc3)[nH]c3ccccc23)cc1,68%
